UBC13 polyUb – blocks human UBC13 polyubiquitin chain formation. P61088. TR-FRET. inhibition, % at 20 µM. 330,000 tested, 0.47% active; in the data active means inhibition above about 45%, passing the limit was not always enough
MEKK2 WT-MEK5 – raises or lowers MEK5 binding to wildtype human MEKK2 PB1 domain; bead flow cytometry, Alexa488-MEK5 binding to MEKK2 WT; actives lie on both sides; AID 1531; binding response (% of control), % at 10 µM; 290,000 tested, 1.1% active; in the data active means binding response below about 67% or above about 130%
MEKK2mut PB1 HTS – signal of MEK5 binding to mutant human MEKK2 PB1 domain. 290,000 tested, 0.35% active. percent response, % at 10 µM. bead flow cytometry, Alexa488-MEK5 binding to MEKK2 mutant; in the data active means percent response above about 24%, passing the limit was not always enough
MEKK3 PB1 HTS – modulators (inhibitors or enhancers) of MEK5 binding to human MEKK3 PB1 domain | bead-based flow cytometry, Alexa488-MEK5 binding to MEKK3; actives lie on both sides; 0 = blocked by unlabeled MEK5, 100 = vehicle | 290,000 tested, 1.4% active | binding response (% of control), % at 10 µM | AID 1529 | Q99759;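 active means binding response more than 3 SD above or below the average of its plate-row segment, actives on both sides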;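 further: Alexa488 bead fluorescence after subtracting the streptavidin-only scavenger bead signal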
Target sequence (Q99759 whole entry, looked up, the tested form may be a part): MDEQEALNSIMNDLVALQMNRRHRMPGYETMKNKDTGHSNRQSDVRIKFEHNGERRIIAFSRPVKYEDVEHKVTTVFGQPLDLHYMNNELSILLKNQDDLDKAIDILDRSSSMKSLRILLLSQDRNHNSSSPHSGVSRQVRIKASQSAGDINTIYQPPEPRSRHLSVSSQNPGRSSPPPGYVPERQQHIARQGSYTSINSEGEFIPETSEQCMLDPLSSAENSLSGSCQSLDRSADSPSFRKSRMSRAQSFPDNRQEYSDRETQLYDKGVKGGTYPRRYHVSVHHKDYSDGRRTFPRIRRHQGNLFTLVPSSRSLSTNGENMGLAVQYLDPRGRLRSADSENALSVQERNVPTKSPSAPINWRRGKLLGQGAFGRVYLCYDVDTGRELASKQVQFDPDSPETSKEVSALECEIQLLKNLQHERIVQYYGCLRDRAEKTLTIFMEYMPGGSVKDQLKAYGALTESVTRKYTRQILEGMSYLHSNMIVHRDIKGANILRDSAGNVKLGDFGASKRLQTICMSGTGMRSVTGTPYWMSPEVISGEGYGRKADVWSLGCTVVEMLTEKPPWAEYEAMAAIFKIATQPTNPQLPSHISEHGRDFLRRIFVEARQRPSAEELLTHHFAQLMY
MEKK2wt confirm – raises or lowers MEK5 binding to wildtype human MEKK2, retest; shares compounds with MEKK3 PB1 HTS; bead flow cytometry, Alexa488-MEK5 binding to MEKK2 WT; actives lie on both sides; binding response (% of control), % at 10 µM; 5,900 tested, 2.4% active; in the data active means binding response below about 16% or above about 210%; inactive means in between
MEKK2mut-MEK5 – signal of MEK5 binding to mutant human MEKK2, retest. shares compounds with MEKK3 PB1 HTS. bead flow cytometry, Alexa488-MEK5 binding to MEKK2 mutant. percent response, % at 10 µM. 5,900 tested, 2% active; in the data active means percent response mostly above about 71%, no sharp cut-off; inactive means mostly below about 38%;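 further: higher means compound restores mutant binding toward wildtype level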
MEKK3 confirm – MEKK3-MEK5 PB1 inhibition, single concentration confirmation; shares compounds with MEKK3 PB1 HTS; bead flow cytometry, Alexa488-MEK5 binding to MEKK3; stronger effect = lower value; binding response (% of control), % at 10 µM; 5,900 tested, 1.8% active;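 active means binding response below 72% of control, or above a set upper limit, though filed actives all read lower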;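 further: 100% = DMSO only wells and 0% = binding blocked by excess unlabeled MEK5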
* = called active by the depositor; nt = not tested or not shown; [ ] = remark or other dose. Hits are enriched below; roughly 2.3% of the tested compounds scored in any of these assays.

SMILES	UBC13 polyUb	MEKK2 WT-MEK5	MEKK2mut PB1 HTS	MEKK3 PB1 HTS	MEKK2wt confirm	MEKK2mut-MEK5	MEKK3 confirm
O=C(Nc1ccc(Cl)c(Cl)c1)Nc1ccc(N2CCCC2)c(S(=O)(=O)Nc2ccccc2Cl)c1	-15	44*[inhibitor]	44	107	102	4	104
Cc1oc(-c2ccccc2Cl)nc1Cn1cccc1C1=NC(c2ccccc2)CO1 (configuration not stated)	4	29*[inhibitor]	-13	19*[inhibitor]	103	-1	103
Cc1ccc2nc(/C(C#N)=C\c3ccc(N4CCOCC4)o3)[nH]c2c1	-5	46*[inhibitor]	26*	103	112	12	108
Cn1c(C(=O)N2CCN(C(=O)c3ccco3)CC2)cc2c(=O)n3ccccc3nc21	11	129	6	138*	96	-5	97
CC1CN(C(=O)COC(=O)CSc2ccc([N+](=O)[O-])cc2)CC(C)O1 (configuration not stated)	-14	nt	nt	nt	nt	nt	nt
CSc1ccccc1NC(=O)c1noc(C)c1[N+](=O)[O-]	-9	102	2	98	nt	nt	nt
Cc1csc(NC(=O)CSc2nnc(NC(=O)COc3ccccc3)s2)n1	11	96	-1	101	nt	nt	nt
COc1ccccc1CNC(=O)CCNC(=O)Cn1cnc2ccccc2c1=O	-6	-1.0*[inhibitor]	-9	0.0*[inhibitor]	99	-3	99
COc1ccc(Cl)cc1NC(=O)COC(=O)C1=NNC(=O)CC1	0	nt	nt	nt	nt	nt	nt
Cc1ccc(-c2nnn(CC(=O)N(c3ccc4c(c3)OCCO4)C(C(=O)NCC3CCCO3)c3ccc(F)cc3)n2)o1 (configuration not stated)	-7	96	-2	96	nt	nt	nt
COc1ccc(/C=N/NC(=O)c2ccc(O)cc2O)cc1CSc1ccccn1	21	103	0	136*	97	-2	100
CCOc1ccc(N=C(/C(C(=O)C(=O)N2CCOCC2)=C(/O)c2ccccc2)c2ccccc2)cc1	-12	78	-37	49*[inhibitor]	91	-9	98
Nc1c(-c2ccccc2)cnn1-c1ccc(C(=O)O)cc1	15	81	-25	82*[inhibitor]	100	1	104
NC(=O)CSc1nnc(COc2ccccc2)n1Cc1ccco1	-1	120	0	131*	96	-3	97
O=C(Cn1cc(/C=N/NC(=O)c2cccc3ccccc23)c2ccccc21)Nc1ccc(F)cc1	-7	38*[inhibitor]	-14	38*[inhibitor]	100	-5	100
Oc1c(Br)cc(Cl)cc1C=Nc1ccc(N2CCOCC2)cc1	-18	54*[inhibitor]	-18	89	83	-8	101
O=S(=O)(c1ccccc1)N1CCN(C(=S)Nc2ccc(F)cc2)CC1	0	103	0	134*	100	5	99
O=C(NCc1ccc(N2CCCC2=O)cc1)Nc1cccc2ccccc12	6	-1.0*[inhibitor]	-9	1.0*[inhibitor]	101	1	103
COc1ccccc1NC(=O)C1CC(O)CN1C(=O)Oc1ccccc1 (configuration not stated)	11	99	1	101	nt	nt	nt
CC(=O)N1N=C(c2ccccc2)CC1c1ccc(F)cc1 (configuration not stated)	-1	107	4	105	nt	nt	nt
O=C(NNC1CC(=O)N(c2ccc(Br)cc2)C1=O)c1cccnc1 (configuration not stated)	6	97	-41	96	nt	nt	nt
Cc1ccnc(NC(=O)CCC(=O)c2cc(C)sc2C)c1	-5	nt	nt	nt	nt	nt	nt
CCC(C)c1ccc(OCc2ccc(C(=O)OC)o2)cc1 (configuration not stated)	-1	97	-3	96	nt	nt	nt
C/C(=N\Nc1nc2ccccc2s1)c1ccc(Br)s1	19	138*	26	111	119	15	106
COC(=O)Cc1ccc(NC(=S)Nc2cccc(C)n2)cc1	8	99	2	102	nt	nt	nt
SMILES	UBC13 polyUb	MEKK2 WT-MEK5	MEKK2mut PB1 HTS	MEKK3 PB1 HTS	MEKK2wt confirm	MEKK2mut-MEK5	MEKK3 confirm
COc1cc2nc(N(CCCN(C)C)C(=O)c3ccc(S(=O)(=O)N(C)C4CCCCC4)cc3)sc2cc1OC	16	nt	nt	nt	nt	nt	nt
O=C1CC(N2CCOCC2)C(=O)N1CCN1C(=O)CC(N2CCOCC2)C1=O (configuration not stated)	-3	2.0*[inhibitor]	-16	2.0*[inhibitor]	98	-1	97
CNC(=O)CCc1[nH]c2ccccc2c1Sc1ccccc1	10	105	1	160*	100	-2	101
O=C(Nc1ccc2nc(-c3cccs3)c(-c3cccs3)nc2c1)NC1CC1	29	20*[inhibitor]	-18	68*[inhibitor]	54	-20	95
CN1CCN(c2ccc(Cl)cc2NC(=O)CCN2C(=O)c3ccccc3C2=O)CC1	36	171*	0	108	155	34	101
COc1ccc(CN2C(=O)c3cccnc3C2=O)cc1S(=O)(=O)NC1CCCCC1	0	100	2	98	nt	nt	nt
Cc1ccc(N=C2C(=S)N(c3ccc(C)cc3)C(=N)N2/N=C/c2ccc(Cl)cc2)cc1	-24	100	-1	117	nt	nt	nt
COc1cc2c(cc1NC(=O)Nc1ccccc1)oc1ccccc12	-1	140*	18	105	157	16	96
O=C(Cn1ccc(C(F)(F)F)n1)N/N=C/c1ccc(N2CCOCC2)cc1	5	95	0	99	nt	nt	nt
Nc1ccccc1Nc1cc(-c2ccccc2)nn1-c1cccc(Cl)c1	-8	113	1	141*	109	2	102
Cc1ccc2c(c1)N(C(C)C(=O)NCc1ccc3c(c1)OCO3)C(=O)CO2 (configuration not stated)	6	29*[inhibitor]	-14	30*[inhibitor]	130	12	107
COc1ccc(C(=O)NC2CCN(Cc3c(F)cccc3Cl)CC2)cc1OC	-4	100	-2	99	nt	nt	nt
O=CN1CCN(C(=O)COc2ccc(Cl)cc2Br)CC1	-8	108	0	149*	98	-3	101
COCCN(C(=O)C1CC1)c1nnc(-c2cccc(C)c2)s1	-2	0.0*[inhibitor]	-21	0.0*[inhibitor]	109	15	110
c1ccc(CN2CCC3(CC2)Nc2ccccc2S3)cc1	6	106	3	103	nt	nt	nt
CCN(CC)S(=O)(=O)c1ccc(S(=O)(=O)N2CCCC(C(=O)NC3CC3)C2)cc1 (configuration not stated)	0	100	0	104	nt	nt	nt
COc1ccc(Cl)cc1N(CC(=O)N1CCN(Cc2ccccc2)CC1)S(C)(=O)=O	7	112	5	125*	106	0	102

Source: PubChem BioAssay (several laboratories)
